Our source for the growth values is PubChem BioAssay (NCI).

Holding throughout (test): NCI-60 one-dose screen, 48 h (100 = growth as untreated, 0 = no growth, -100 = all killed)
What all share (conditions): 10 µM

In test [1] the test system is SK-MEL-2 melanoma.
For test [2], the system named is SN12C renal.
Test [3] relates to UO-31 renal.
Test [4] has as its system TK-10 renal.
Test [5] relates to ACHN renal.
Test [6] relates to CAKI-1 renal.
The subject of test [7] is A498 renal.
Test [8] relates to CCRF-CEM leukemia.
Test [9] has as its system MOLT-4 leukemia.

This is part of a sample that, as a whole, favours compounds with a hit. Of some 83,000 tested, about 20% had one in any assay.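 The test compound was applied at a single concentration to cells in 96-well plates for 48 hours, and percent growth was recorded.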 Values without a mark were called inactive. Active and inactive are the calls of the source. How the source made its calls: active means growth percent below 10; inactive means the rest.

Turning to `COc1cc(-c2nc3ccccc3[nH]2)ccc1OCc1nnc(-c2ccc(Br)cc2)o1`, the growth in test [1] is 105%; in [2] it was 85.8%; in [3], 79.5%; in [4] it was 130%; in [5], 98.6%; in test [6], 95.5%. The growth in test [7] was 79.6%; in test [8] it was 67.9%; in test [9], 63.8%.
Consider `N#C/C(=C\N1C(=O)/C(=C/c2cccc([N+](=O)[O-])c2)SC1=S)c1nc2ccccc2s1`, for which the growth in test [1] was 73.1%; in test [2], 94.9%; in test [3] it was 56.3%; in test [4], 120%; in test [5] it was 81.5%; in test [6], 85.2%. The growth in test [7] was 71.8%; in test [8], 85.9%; in test [9] it was 87%.
Regarding `Cc1nnc2c3nnc(-c4ccc(Cl)cc4)n3c3ccccc3n12`, the growth in [1] was 99.9%; in [2] it was 97.7%; in test [3], 72.4%; in test [4], 92%; in [5] it was 101%; in [6] it was 93.2%. For the same compound, the growth was 94.3% in test [7], 90.3% in test [8] and 89.9% in [9].
For the compound `Nc1nc2c(nnn2C2CC(O)C(CO)O2)c(=O)[nH]1` (stereo not given), the growth in [1] was 42.8%; in test [2], 45.3%; in [3] it was 30.9%; in test [4], 59.2%; in test [5], 23.3%; in test [6], 32.4%. Further, the values for the growth in test [7], in test [8] and in [9] were 55.7%, 19.4% and 30.4%, respectively.
With `Nc1c(C(=O)NC2CCCCC2)sc2nc3c(cc12)C(=O)CCC3`, the growth in test [1] is 97.2%; in [2] it was 93.3%; in [3], 94.6%; in [4], 140%; in test [5], 107%; in test [6] it was 90.3%. For the same compound, the growth in test [7] is 88.6%; in test [8] it was 98.8%; in test [9], 90.2%.
On to `CCOC(=O)CNC(=O)Nc1ccc(Oc2ccc(NC(=O)NCC(=O)OCC)cc2)cc1`, for which the growth was 115% in test [1]; 94.7% in test [2]; 83.2% in [3]; 114% in test [4]; 102% in test [5]; 95.1% in test [6]. The growth in [7] was 95.7%; in test [8], 89.4%; in [9] it was 107%.
In the case of `Nc1c(CNCc2nnn(Cc3ccccc3)c2N)nnn1Cc1ccccc1`, the growth in test [1] was 103%; in [2], 99%; in [3], 86.5%; in test [4], 102%; in [5], 99.6%; in [6] it was 101%. The growth in test [7] was 98.4%; in [8], 95.4%; in test [9] it was 102%.
In the case of `COc1ccc(-c2nnc(COc3ccc(NC(=O)Nc4ccccc4)cc3F)o2)cc1`, the growth in [1] is 79.4%; in [2], 91.1%; in test [3], 68.9%; in test [4], 101%; in test [5] it was 77.6%; in test [6], 83.6%. Besides, the growth was 64% in test [7], 61.2% in test [8] and 58.7% in [9].
Turning to `COc1ccc(C2C=C(c3ccc(OC)c(OC)c3)N=C3SC=CN32)c(Br)c1` (stereo not given), the growth was 104% in test [1]; 75% in test [2]; 67.9% in [3]; 106% in test [4]; 76.6% in [5]; 71.5% in test [6]. The growth is 74% in test [7], -2.4% (active) in test [8] and 25.1% in [9].
Take `Cc1ccc(/C=C2\CN(Cc3cn(CCNc4ccnc5cc(Cl)ccc45)nn3)C/C(=C\c3ccc(C)cc3)C2=O)cc1`: the growth in [1] is -27.5% (active); in [2] it was -63.4% (active); in [3], -78.8% (active); in test [4] it was 29.9%; in [5], -16.9% (active); in [6], -13.6% (active). For the same compound, the growth was -81.1% (active) in [7], 11.7% in [8] and -10.4% (active) in test [9].
Regarding `O=[N+]([O-])c1ccc(-c2nc(Cl)c3c(n2)CCCC3)o1`, the growth in [1] is 102%; in test [2], 42.5%; in test [3], 97.8%; in [4], 118%; in [5], 97.4%; in [6] it was -15.6% (active). Further, the growth in test [7] was 84.3%; in test [8], 86.8%; in [9], 92.8%.
`CCN(Cc1ccccc1)C1CCN(Cc2cc(Br)ccc2O)CC1`: the growth was 69.7% in [1]; 44.8% in test [2]; 23.5% in test [3]; 52.1% in test [4]; 45.1% in test [5]; 44.7% in test [6]. Besides, the growth in test [7] was 66.2%; in test [8], 43.5%; in test [9], 61.2%.
Take `N/C(=N\O)c1cn(C2OC(CO)C(O)C2O)c2ncnc(N)c12` (stereo not given): the growth is -41.5% (active) in test [1]; 3.58% (active) in test [2]; 10% (active) in [3]; -0.402% (active) in [4]; 11.6% in [5]; 3.33% (active) in [6]. Besides, the figures for the growth in [7], in test [8] and in [9] were -56.3% (active), -10.4% (active) and -27.7% (active), respectively.
With `COc1ccc(-c2nc(-c3nc4ccc(OC)cc4[nH]3)c3ccccn23)cc1`, the growth in [1] is 71.3%; in test [2], 71.4%; in test [3], 25.5%; in [4] it was 79.3%; in test [5] it was 64.2%; in test [6], 64%. In addition, the growth in test [7] is 55.5%; in test [8], 33.8%; in test [9], 45.5%.
For the compound `N#Cc1cnc2ccc(NCc3cnc[nH]3)cc2c1Nc1ccc(F)c(Cl)c1`, the growth in test [1] is 32.5%; in test [2] it was 46.5%; in test [3], 51.5%; in test [4], 11.8%; in test [5], 24.6%; in test [6] it was 43.6%. For the same compound, the figures for the growth in test [7], in test [8] and in [9] were 52.4%, 71.3% and 79.6%, respectively.
